# Hit rate of the full screen: of about 5,500 compounds, about 2,000 (36%) were called active. Roughly 18% stayed inconclusive and do not appear here. Some of the results follow. A number with no mark means an inactive call. No stated cut-off is given here; in the data, active means normalized growth mostly below about 0.91 (no sharp cut-off); inconclusive means no clear call, values can overlap the other calls; inactive means mostly above about 0.92.
# Assay: chemical genetic growth profiling, strain panel (AID 1159580);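 further: tested at 20 µM; growth read once vehicle control cultures reached saturation at 30 °C; 1 = growth at the plate median or of vehicle wells; lower values mean less growth of the strain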
# Settings: S. cerevisiae deletion strains, growth OD
# [1] = locus YJR075W, strain HOC1, hits give low values
# [2] = locus YMR307W, strain GAS1, hits give low values
# [3] = locus YNL322C, strain KRE1, hits give low values
smiles,measurement,setting,value
COC(=O)C(O)[C@H]1C(C)(C)[C@@H](OC(C)=O)[C@@H]2CC3=C4CC(=O)O[C@@H](c5ccoc5)[C@]4(C)CCC3[C@@]1(C)C2=O (stereo not given in full),normalized growth,"locus YBR021W, strain FUR4, hits give low values",0.99
same,normalized growth,"locus YBR229C, strain ROT2, hits give low values",0.996
same,normalized growth,"locus YCL029C, strain bik1, hits give low values",1.02
same,normalized growth,"locus YDL035C, strain GPR1, hits give low values",0.994
same,normalized growth,"locus YDL074C, strain BRE1, hits give low values",0.941
same,normalized growth,"locus YDL101C, strain DUN1, hits give low values",1.01
same,normalized growth,"locus YDL185W, strain tfp1, hits give low values",1.01
same,normalized growth,"locus YDL192W, strain arf1, hits give low values",0.986
same,normalized growth,"locus YDR101C, strain arx1, hits give low values",1.01
same,normalized growth,"locus YDR162C, strain NBP2, hits give low values",0.963
same,normalized growth,"locus YDR318W, strain mcm21, hits give low values",0.989
same,normalized growth,"locus YDR388W, hits give low values",1
same,normalized growth,"locus YDR502C, strain sam2, hits give low values",1
same,normalized growth,"locus YER110C, hits give low values",1
same,normalized growth,"locus YER155C, strain BEM2, hits give low values",1.01
same,normalized growth,"locus YER167W, strain BCK2, hits give low values",0.986
same,normalized growth,"locus YGL078C, strain dbp3, hits give low values",1.01
same,normalized growth,"locus YGL086W, strain mad1, hits give low values",0.979
same,normalized growth,"locus YGL248W, strain PDE1, hits give low values",0.992
same,normalized growth,"locus YGR135W, strain pre9, hits give low values",0.97
same,normalized growth,"locus YGR252W, strain gcn5, hits give low values",0.989
same,normalized growth,"locus YHR079C, strain IRE1 (second series), hits give low values",1
same,normalized growth,"locus YHR094C, strain hxt1, hits give low values",1
same,normalized growth,"locus YHR129C, strain ARP1, hits give low values",0.989
same,normalized growth,"locus YHR200W, strain rpn10, hits give low values",1
same,normalized growth,"locus YIL066C, strain RNR3, hits give low values",0.981
same,normalized growth,"locus YIL073C, strain SPO22, hits give low values",1
same,normalized growth,"locus YIL125W, strain kgd1, hits give low values",1.01
same,normalized growth,"locus YIR030C, strain dcg1, hits give low values",1.01
same,normalized growth,"locus YJL095W, strain BCK1, hits give low values",0.915
same,normalized growth,"locus YJL134W, strain LCB3, hits give low values",0.995
same,normalized growth,"locus YJL168C, strain set2, hits give low values",0.995
same,normalized growth,"locus YJL187C, strain SWE1 (second series), hits give low values",0.993
same,normalized growth,"locus YJR043C, strain POL32, hits give low values",1.02
same,normalized growth,[1],0.995
same,normalized growth,"locus YKL009W, strain mrt4, hits give low values",1.01
same,normalized growth,"locus YKL068W, hits give low values",1
same,normalized growth,"locus YKL085W, strain MDH1 (second series), hits give low values",0.995
same,normalized growth,"locus YKL085W, strain MDH1, hits give low values",0.995
same,normalized growth,"locus YKL190W, strain CNB1, hits give low values",0.998
same,normalized growth,"locus YKR001C, strain vps1, hits give low values",0.977
same,normalized growth,"locus YLR039C, strain RIC1, hits give low values",0.764
same,normalized growth,"locus YLR058C, strain SHM2, hits give low values",0.99
same,normalized growth,"locus YLR102C, strain apc9, hits give low values",0.993
same,normalized growth,"locus YLR262C, strain YPT6, hits give low values",0.805
same,normalized growth,"locus YLR268W, strain sec22, hits give low values",0.983
same,normalized growth,"locus YLR330W, strain CHS5, hits give low values",0.992
same,normalized growth,"locus YLR371W, strain rom2, hits give low values",0.982
same,normalized growth,"locus YLR418C, strain cdc73, hits give low values",0.906
same,normalized growth,"locus YML016C, strain PPZ1, hits give low values",0.994
same,normalized growth,"locus YML032C, strain rad52, hits give low values",1
same,normalized growth,"locus YML124C, strain tub3, hits give low values",1
same,normalized growth,"locus YMR078C, strain ctf18, hits give low values",0.983
same,normalized growth,"locus YMR223W, strain ubp8, hits give low values",0.99
same,normalized growth,[2],0.76
same,normalized growth,"locus YNL067W, strain RPL9B, hits give low values",0.991
same,normalized growth,"locus YNL233W, strain BNI4, hits give low values",0.984
same,normalized growth,"locus YNL250W, strain rad50, hits give low values",1.02
same,normalized growth,"locus YNL271C, strain bni1, hits give low values",0.998
same,normalized growth,"locus YNL298W, strain CLA4, hits give low values",1.01
same,normalized growth,"locus YNL307C, strain MCK1, hits give low values",0.991
same,normalized growth,[3],1
same,normalized growth,"locus YNR052C, strain pop2, hits give low values",0.99
same,normalized growth,"locus YOL012C, strain htz1",0.744
same,normalized growth,"locus YOL147C, strain pex11, hits give low values",1
same,normalized growth,"locus YOR061W, strain CKA2, hits give low values",0.997
same,normalized growth,"locus YOR069W, strain VPS5, hits give low values",0.996
same,normalized growth,"locus YOR136W, strain idh2, hits give low values",1.01
same,normalized growth,"locus YOR144C, strain elg1, hits give low values",1
same,normalized growth,"locus YOR184W, strain ser1, hits give low values",0.965
same,normalized growth,"locus YOR316C, strain cot1, hits give low values",1.01
same,normalized growth,"locus YPL055C, strain LGE1, hits give low values",1.01
same,normalized growth,"locus YPR119W, strain clb2, hits give low values",1
same,normalized growth,"locus YPR141C, strain kar3, hits give low values",0.992
same,normalized growth,"locus YPR163C, strain tif3, hits give low values",1
same,normalized growth,"locus YPR167C, strain met16, hits give low values",1
same,normalized growth,"strain wtn01, hits give low values",0.995
CC(=O)NC1C(O)OC(COS(=O)(=O)O)C(OC2OC(C(=O)O)C(OC3OC(CO)C(OC4OC(C(=O)O)C(O)C(O)C4OS(=O)(=O)O)C(OS(=O)(=O)O)C3NS(=O)(=O)O)C(O)C2OS(=O)(=O)O)C1O (stereo not given),normalized growth,"locus YAL021C, strain ccr4, hits give low values",0.991
same,normalized growth,"locus YAL026C, strain drs2, hits give low values",0.974
same,normalized growth,"locus YAL030W, strain snc1, hits give low values",0.988
same,normalized growth,"locus YBL061C, strain skt5, hits give low values",0.964
same,normalized growth,"locus YBR009C, strain hhf1, hits give low values",0.989
same,normalized growth,"locus YBR023C, strain chs3, hits give low values",0.971
same,normalized growth,"locus YBR171W, strain sec66, hits give low values",0.957
same,normalized growth,"locus YBR231C, strain swc5, hits give low values",0.991
same,normalized growth,"locus YBR279W, strain paf1, hits give low values",0.981
same,normalized growth,"locus YCL011C, strain gbp2, hits give low values",0.976
same,normalized growth,"locus YCL016C, strain dcc1, hits give low values",0.971
same,normalized growth,"locus YCL061C, strain MRC1, hits give low values",0.978
same,normalized growth,"locus YCL069W, strain vba3, hits give low values",0.976
same,normalized growth,"locus YCR088W, strain abp1, hits give low values",0.974
same,normalized growth,"locus YDL005C, strain med2, hits give low values",0.978
same,normalized growth,"locus YDL040C, strain nat1, hits give low values",0.973
same,normalized growth,"locus YDR001C, strain nth1, hits give low values",0.976
same,normalized growth,"locus YDR069C, strain doa4, hits give low values",0.978
same,normalized growth,"locus YDR137W, strain rgp1, hits give low values",0.92
same,normalized growth,"locus YDR159W, strain sac3, hits give low values",0.992
same,normalized growth,"locus YDR195W, strain ref2",0.965
same,normalized growth,"locus YDR297W, strain sur2, hits give low values",0.981
same,normalized growth,"locus YDR334W, strain swr1, hits give low values",0.96
same,normalized growth,"locus YDR335W, strain msn5, hits give low values",0.978
same,normalized growth,"locus YDR392W, strain spt3, hits give low values",0.979
same,normalized growth,"locus YEL003W, strain gim4, hits give low values",0.978
same,normalized growth,"locus YEL037C, strain rad23, hits give low values",0.978
same,normalized growth,"locus YEL061C, strain CIN8 (second series), hits give low values",0.976
same,normalized growth,"locus YER015W, strain faa2, hits give low values",0.986
same,normalized growth,"locus YER016W, strain bim1, hits give low values",0.982
same,normalized growth,"locus YER111C, strain swi4, hits give low values",0.968
same,normalized growth,"locus YER155C, strain BEM2 (second series), hits give low values",0.975
same,normalized growth,"locus YFR010W, strain ubp6, hits give low values",0.968
same,normalized growth,"locus YGL167C, strain pmr1, hits give low values",0.97
same,normalized growth,"locus YGL173C, strain kem1, hits give low values",0.966
same,normalized growth,"locus YGL227W, strain vid30, hits give low values",0.975
same,normalized growth,"locus YGL240W, strain doc1, hits give low values",0.996
same,normalized growth,"locus YGL253W, strain hxk2, hits give low values",0.994
same,normalized growth,"locus YHR013C, strain ard1, hits give low values",0.947
same,normalized growth,"locus YHR027C, strain rpn1, hits give low values",0.979
same,normalized growth,"locus YHR142W, strain chs7, hits give low values",0.957
same,normalized growth,"locus YJL092W, strain hpr5, hits give low values",0.976
same,normalized growth,"locus YJL095W, strain BCK1 (second series), hits give low values",0.979
same,normalized growth,"locus YJL115W, strain asf1, hits give low values",0.967
same,normalized growth,"locus YJL129C, strain trk1, hits give low values",0.986
same,normalized growth,"locus YJL154C, strain vps35, hits give low values",0.974
same,normalized growth,"locus YJL164C, strain tpk1, hits give low values",0.979
same,normalized growth,"locus YJL166W, strain qcr8, hits give low values",0.982
same,normalized growth,"locus YJL187C, strain SWE1, hits give low values",0.978
same,normalized growth,"locus YKL160W, strain elf1, hits give low values",0.976
same,normalized growth,"locus YKR026C, strain gcn3, hits give low values",0.978
same,normalized growth,"locus YKR091W, strain srl3, hits give low values",0.984
same,normalized growth,"locus YLL001W, strain dnm1, hits give low values",0.975
same,normalized growth,"locus YLL026W, hits give low values",0.981
same,normalized growth,"locus YLL041C, strain sdh2, hits give low values",0.982
same,normalized growth,"locus YLR027C, strain aat2, hits give low values",0.982
same,normalized growth,"locus YLR221C, strain rsa3, hits give low values",0.969
same,normalized growth,"locus YLR258W, strain gsy2, hits give low values",0.986
same,normalized growth,"locus YLR262C, strain YPT6 (second series), hits give low values",0.977
same,normalized growth,"locus YLR320W, strain mms22, hits give low values",0.977
same,normalized growth,"locus YLR342W, strain FKS1, hits give low values",0.98
same,normalized growth,"locus YLR357W, strain rsc2, hits give low values",0.964
same,normalized growth,"locus YLR370C, strain arc18, hits give low values",0.966
same,normalized growth,"locus YLR384C, strain iki3, hits give low values",0.963
same,normalized growth,"locus YML120C, strain ndi1, hits give low values",0.981
same,normalized growth,"locus YMR058W, strain fet3, hits give low values",0.987
same,normalized growth,"locus YMR125W, strain sto1, hits give low values",0.981
same,normalized growth,"locus YMR129W, hits give low values",0.983
same,normalized growth,"locus YMR205C, strain PFK2, hits give low values",0.982
same,normalized growth,"locus YMR231W, strain pep5, hits give low values",0.967
same,normalized growth,"locus YNL071W, strain lat1, hits give low values",0.983
same,normalized growth,"locus YNL209W, strain ssb2, hits give low values",0.975
same,normalized growth,"locus YNL248C, strain rpa49, hits give low values",0.98
same,normalized growth,"locus YNL322C, strain KRE1 (second series), hits give low values",0.989
same,normalized growth,"locus YNR049C, strain mso1, hits give low values",0.987
same,normalized growth,"locus YOR001W, strain rrp6, hits give low values",0.97
same,normalized growth,"locus YOR070C, strain gyp1, hits give low values",0.978
same,normalized growth,"locus YOR080W, strain dia2, hits give low values",0.969
same,normalized growth,"locus YOR083W, strain WHI5, hits give low values",0.986
same,normalized growth,"locus YOR106W, strain vam3, hits give low values",0.984
same,normalized growth,"locus YOR265W, strain rbl2, hits give low values",0.972
same,normalized growth,"locus YOR270C, strain vph1, hits give low values",0.952
same,normalized growth,"locus YOR290C, strain snf2, hits give low values",0.961
same,normalized growth,"locus YPL051W, strain arl3, hits give low values",0.977
same,normalized growth,"locus YPL078C, strain atp4, hits give low values",0.97
same,normalized growth,"locus YPL106C, strain sse1, hits give low values",0.97
same,normalized growth,"locus YPL240C, strain hsp82, hits give low values",0.982
O=c1onc2n1-c1cc(Br)ccc1OC2,normalized growth,"locus YAL013W, strain DEP1, hits give low values",0.994
same,normalized growth,"locus YAL040C, strain CLN3, hits give low values",0.991
same,normalized growth,"locus YCL061C, strain MRC1 (second series), hits give low values",1.01
same,normalized growth,"locus YDR363W, strain ESC2, hits give low values",0.995
same,normalized growth,"locus YER002W, strain NOP16, hits give low values",1
same,normalized growth,"locus YGR078C, strain PAC10, hits give low values",0.952
same,normalized growth,[1],1
same,normalized growth,"locus YMR263W, strain SAP30, hits give low values",1.01
same,normalized growth,[2],0.989
same,normalized growth,"locus YNL153C, strain GIM3, hits give low values",0.763 (active)
same,normalized growth,"locus YNL175C, strain NOP13, hits give low values",1
same,normalized growth,"locus YNL197C, strain WHI3, hits give low values",1.02
same,normalized growth,"locus YNL224C, strain SQS1, hits give low values",1
same,normalized growth,[3],0.998
same,normalized growth,"locus YOR083W, strain WHI5 (second series), hits give low values",0.882
same,normalized growth,"locus YPL241C, strain CIN2, hits give low values",1
